# According to PubChem BioAssay:
# Several values for one entry are separate records, joined by “and”; a condition that tells them apart may be missing. Equal entries are not always repeated. Activity calls are given as the source filed them. Unless noted, no stated cut-off is given here; in the data, active means parasite load remaining mostly below about 12% (no sharp cut-off); inactive means mostly above about 10%.
# Experiments:
# [1] = P. berghei load reduction in hepatocytes – cell-based, HepG2, luciferase luminescence, HepG2 viability, primary screen (AID 624349);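 further: 100% = mean of DMSO negative control wells on the same plate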; conditions: P. berghei liver stage in HepG2, luciferase luminescence, concentration not given here; parasite load remaining: stronger effect = lower value; viability: measured here: HepG2 viability without parasites
# [2] = Wnt pathway potentiators raising nuclear beta-catenin – imaging, WNT3A-conditioned medium, mouse C2C12, NPC library, primary screen (AID 1117326; in the data active means nuclear beta-catenin stimulation mostly above about 4.2%, no sharp cut-off; inactive means mostly below about 10%); conditions: stronger effect = higher value
# [3] = stimulators of insulin release from INS-1E, primary screen, cell-based, 5 mM glucose, NPC library (AID 1117329;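 active means compound raises insulin release from rat beta cells at 5 mM glucose, no numeric limit stated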); conditions: rat INS-1E insulin secretion, at 10 µM, stronger effect = higher value
# [4] = growth inhibition of GSK3B-pretreated HCT116 cells – cell-based, CellTiter-Glo, 0.2 to 20 µM (AID 1117336;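 active means compounds lowering colon cancer cell viability after pretreatment blocking the GSK3B kinase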); conditions: HCT116 viability after GSK3B inhibitor, at 20 µM, stronger effect = higher value
# [5] = inhibition of endothelial tube formation, primary screen, imaging, VEGF stimulated, CD31 staining, tube area, NPC library (AID 1117340;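 active means compound that reduces growth-factor-driven endothelial tube area in a mixed cell culture, no cutoff stated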); conditions: VEGF-stimulated ADSC/ECFC co-culture, at 10 µM, stronger effect = higher value
# [6] = GLP1 release stimulators, primary, NCI-H716, NPC library (AID 1117341;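 active means compound raises GLP1 secretion from the human gut endocrine cells, with no numeric limit stated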); conditions: NCI-H716 cells, at 10 µM, stronger effect = higher value
# [7] = HCT116 colon cancer cell growth inhibition, primary screen, CellTiter-Glo luminescence, NPC library (AID 1117342;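 active means compounds that lower survival of HCT116 colon cancer cells in the luminescence readout, no numeric limit stated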); conditions: at 20 µM (top of the series)
# [8] = reduced SW480 viability measured with CellTiter-Glo, NPC library, primary (AID 1117343;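 active means compounds that lower viability of the colon cancer cells in the luminescence readout, with no numeric limit stated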); conditions: CellTiter-Glo luminescence; at 20 µM (top of the series)
# [9] = NPC library primary testing for decreased DLD-1 cell viability via CellTiter-Glo (AID 1117346;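 active means compounds that lower survival of DLD-1 colon cancer cells in the luminescence readout, no cutoff given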); conditions: DLD-1 viability, CellTiter-Glo luminescence; at 20 µM (top of the series)
# [10] = target: 6-phosphogluconate dehydrogenase, decarboxylating (Homo sapiens) (UniProt P52209); assay: inhibition of human phosphogluconate dehydrogenase – biochemical, recombinant enzyme, NADPH absorbance, primary screen (AID 1159550;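 active means at least 20% inhibition of 6-phosphogluconate dehydrogenase activity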); conditions: recombinant 6PGD, NADPH absorbance 341 nm; at 10 µM; stronger effect = higher value
# [11] = EMT-state selective cytotoxicity in co-culture – imaging, PC-3E GFP, TEM4-18 mCherry, primary screen (AID 1345086;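 active means compounds killing one labelled cell type while sparing the other, by normalised counts and ratio limits, not self-fluorescent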;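 on all read-outs here: cells exposed to compound for 72 h before imaging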;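 on red/green cell ratio (normalised): normalised mesenchymal count divided by normalised epithelial count so high means epithelial killing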); conditions: PC-3E GFP / TEM4-18 mCherry co-culture, imaging cell counts, at 1 µM; for red/green cell ratio (normalised): actives lie on both sides
# [12] = test system: Aerobactin synthetase IucA (Klebsiella pneumoniae hvKP1); assay: IucA enzyme inhibition, primary screen, biochemical, Spectrum library (AID 1346200; call rule not given here;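 further: 100% = wells without compound and 0% = wells lacking enzyme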); conditions: malachite green pyrophosphate, A620, at 8 µM, stronger effect = lower value
# [13] = target: NAD(+) hydrolase SARM1 (Homo sapiens) (UniProt Q6SZW1); assay: blocking NAD cleavage by SARM1 SAM-TIR – cell lysate, NAD-Glo luminescence (AID 1508614;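 active means compound whose remaining NAD level is above about 45 nM, limit read from the data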); conditions: SAM-TIR HEK293T lysate NADase, at 1 µM, stronger effect = higher value
# [14] = yeast 75Q aggregation reduction – 75Q-TubU reporter (AID 1593); conditions: Yeast 75Q polyglutamine aggregation reporter
# [15] = blockers of cytochrome c efflux from mitochondria – biochemical, purified mitochondria (AID 1603); conditions: stronger effect = lower value;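 further: mouse liver mitochondria challenged with calcium chloride; signal normalized to the plate average as 100%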
# [16] = polyglutamine aggregate formation blockers (AID 1604); conditions: polyglutamine-induced protein aggregation inhibition assay; stronger effect = higher value; tested at 2.5 µM
# [17] = viability loss with induced miR-34 in A549 – imaging, A549 dox-inducible miR-34, nuclei and caspase counts, primary screen (AID 1347080;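 active means compounds whose cell count with miR-34 switched on is under 0.7 times the count with it off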); conditions: A549 miR-34 inducible, Hoechst nuclei count, 48 h
# [18] = MELAS cybrid and Rieske KO viability enhancers – cell-based, MELAS cybrids, Rieske KO mouse fibroblasts, CellTiter-Glo, primary screen (AID 1508586;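 active means mean z-score across replicates of 1.96 or higher in either the MELAS or the Rieske mutant cell line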;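 further: z relative to plate mean and SD of compound and empty wells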); conditions: low glucose
# [19] = target: Mitogen-activated protein kinase 7 (Homo sapiens) (UniProt Q13164); assay: Gal4-ERK5 driven luciferase induction – cell-based, HTS, primary screen (AID 1508626;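 active means luciferase signal above three times the same-plate solvent-only control wells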;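 further: luciferase driven by Gal4-ERK5 fusion binding five Gal4 sites before minimal TATA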); conditions: HeLa Gal4-ERK5 transactivation, 18 h, at 5 µM, stronger effect = higher value
# [20] = measured here: epithelial PC-3E GFP cell survival
# [21] = measured here: mesenchymal TEM4-18 mCherry cell survival
# 6-phosphogluconate dehydrogenase, decarboxylating (Homo sapiens), sequence (P52209 whole entry, looked up): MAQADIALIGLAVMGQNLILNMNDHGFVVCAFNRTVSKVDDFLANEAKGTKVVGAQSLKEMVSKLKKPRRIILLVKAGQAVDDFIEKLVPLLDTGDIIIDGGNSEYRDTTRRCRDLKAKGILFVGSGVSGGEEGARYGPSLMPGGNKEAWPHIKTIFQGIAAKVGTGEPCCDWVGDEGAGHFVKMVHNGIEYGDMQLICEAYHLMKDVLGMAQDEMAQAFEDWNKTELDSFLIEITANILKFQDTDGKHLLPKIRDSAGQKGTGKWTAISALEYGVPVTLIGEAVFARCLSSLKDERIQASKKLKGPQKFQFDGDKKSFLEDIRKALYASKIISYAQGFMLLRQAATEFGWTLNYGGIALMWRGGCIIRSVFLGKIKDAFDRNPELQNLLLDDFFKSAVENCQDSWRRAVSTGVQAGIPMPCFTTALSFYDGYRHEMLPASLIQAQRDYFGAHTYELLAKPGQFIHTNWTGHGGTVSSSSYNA
# NAD(+) hydrolase SARM1 (Homo sapiens), sequence (Q6SZW1 whole entry, looked up): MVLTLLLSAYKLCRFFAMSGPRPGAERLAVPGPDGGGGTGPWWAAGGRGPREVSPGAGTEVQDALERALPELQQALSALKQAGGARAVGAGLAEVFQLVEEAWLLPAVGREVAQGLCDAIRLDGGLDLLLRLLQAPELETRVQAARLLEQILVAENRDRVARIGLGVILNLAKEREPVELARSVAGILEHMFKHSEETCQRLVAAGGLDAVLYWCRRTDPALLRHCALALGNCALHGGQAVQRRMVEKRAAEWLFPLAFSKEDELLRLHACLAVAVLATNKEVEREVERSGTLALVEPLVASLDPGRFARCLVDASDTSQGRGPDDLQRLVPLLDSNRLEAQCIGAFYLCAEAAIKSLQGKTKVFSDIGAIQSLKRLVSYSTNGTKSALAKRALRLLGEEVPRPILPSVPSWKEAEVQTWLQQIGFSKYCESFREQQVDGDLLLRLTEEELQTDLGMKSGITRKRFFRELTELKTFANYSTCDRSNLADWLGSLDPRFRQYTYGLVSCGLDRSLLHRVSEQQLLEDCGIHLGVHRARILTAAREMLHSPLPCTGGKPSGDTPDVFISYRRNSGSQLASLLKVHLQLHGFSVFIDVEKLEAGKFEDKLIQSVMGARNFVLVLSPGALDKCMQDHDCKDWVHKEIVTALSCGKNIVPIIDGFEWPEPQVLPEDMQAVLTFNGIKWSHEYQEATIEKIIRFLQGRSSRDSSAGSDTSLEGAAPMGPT
# Mitogen-activated protein kinase 7 (Homo sapiens), sequence (Q13164 whole entry, looked up, the tested form may be a part): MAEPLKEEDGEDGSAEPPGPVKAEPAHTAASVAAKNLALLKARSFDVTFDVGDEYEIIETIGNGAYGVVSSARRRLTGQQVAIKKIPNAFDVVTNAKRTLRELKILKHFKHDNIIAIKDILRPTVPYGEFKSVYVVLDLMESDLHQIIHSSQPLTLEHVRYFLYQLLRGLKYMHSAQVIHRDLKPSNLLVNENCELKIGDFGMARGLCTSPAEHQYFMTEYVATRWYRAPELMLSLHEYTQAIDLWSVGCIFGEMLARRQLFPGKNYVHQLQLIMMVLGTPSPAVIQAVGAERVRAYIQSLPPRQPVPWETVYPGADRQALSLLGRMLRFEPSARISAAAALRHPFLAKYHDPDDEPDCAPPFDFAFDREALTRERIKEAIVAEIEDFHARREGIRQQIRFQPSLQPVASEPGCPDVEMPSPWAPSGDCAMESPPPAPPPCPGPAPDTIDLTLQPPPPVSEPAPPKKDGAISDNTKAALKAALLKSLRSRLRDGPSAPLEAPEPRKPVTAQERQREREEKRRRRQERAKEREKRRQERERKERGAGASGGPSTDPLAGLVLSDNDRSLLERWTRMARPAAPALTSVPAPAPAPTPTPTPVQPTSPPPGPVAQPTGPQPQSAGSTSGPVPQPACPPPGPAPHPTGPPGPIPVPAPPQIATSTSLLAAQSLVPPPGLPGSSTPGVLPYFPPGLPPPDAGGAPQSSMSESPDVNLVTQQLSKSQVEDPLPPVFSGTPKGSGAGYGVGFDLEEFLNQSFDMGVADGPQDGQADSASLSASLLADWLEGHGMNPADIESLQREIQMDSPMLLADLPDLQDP
compound,measurement,setting,value
CC(C)=CC1C(C(=O)OCc2cccc(Oc3ccccc3)c2)C1(C)C (centres undefined),parasite load remaining,[1],123% (inactive)
same,viability,[1],88.5%
same,nuclear beta-catenin stimulation,[2]; at 10 µM,1.3% (inactive)
same,nuclear beta-catenin stimulation,"[2]; stimulation, at 2 µM",2.5%
same,insulin secretion stimulation,[3],2.9% (inactive)
same,viability decrease,[4],-21.3% (inactive)
same,tube area decrease,[5],-14.2% (inactive)
same,GLP1 secretion stimulation,[6],1.7% (inactive)
same,inhibition of viability,[7],15.9% (inactive)
same,viability decrease (inhibition),[8],16.2% (inactive)
same,viability decrease (inhibition),[9],31.4% (inactive)
same,inhibition,[10],-5.61% (inactive)
same,red/green cell ratio (normalised),[11],0.95 (inactive)
same,normalised cell number,[11]; [20],1.25
same,normalised cell number,[11]; [21],1.19
same,activity remaining,[12],99.1% (inactive)
same,remaining NAD,[13],10 nM (inactive)
c1ccc2c(c1)sc1ccccc12,score,[14],-0.17
same,cytochrome c release ratio,[15],0.98
same,inhibition of aggregation,[16],65.4%
same,parasite load remaining,[1],94.3% (inactive) and 69.4% (inactive)
same,viability,[1],70.5% and 91.8%
same,nuclear beta-catenin stimulation,[2]; at 10 µM,0.1% (inactive)
same,nuclear beta-catenin stimulation,"[2]; stimulation, at 2 µM",0.9%
same,insulin secretion stimulation,[3],-1.4% (inactive)
same,viability decrease,[4],-3.95% (inactive)
same,tube area decrease,[5],-9.2% (inactive)
same,GLP1 secretion stimulation,[6],-2.6% (inactive)
same,inhibition of viability,[7],-22.5% (inactive)
same,viability decrease (inhibition),[8],-1.8% (inactive)
same,viability decrease (inhibition),[9],3% (inactive)
same,inhibition,[10],9.3% (inactive)
same,red/green cell ratio (normalised),[11],1.2 (inactive)
same,normalised cell number,[11]; [20],1.12
same,normalised cell number,[11]; [21],1.35
same,activity remaining,[12],113% (inactive)
same,fold change,[17]; stronger effect = lower value,0.934 (inactive) and 0.791 (inactive)
same,fold change,[17]; measured here: relative caspase fold change +Dox/-Dox,0.629 and 1.03
same,cell count,"[17]; measured here: total cells with miR-34 induction, stronger effect = lower value",8380 and 10000
same,cell count,[17]; measured here: total cells without miR-34 induction,8970 and 12600
same,z-score,"[18]; MELAS cybrid survival, CellTiter-Glo 48 h, stronger effect = higher value",-0.144 (inactive)
same,z-score,"[18]; Rieske KO mouse fibroblast survival, CellTiter-Glo 72 h",-0.145
same,remaining NAD,[13],10 nM (inactive)
same,luciferase signal,[19],32 AU (inactive)
